Measurements reported in PubChem BioAssay AID1159580 (chemical genetic matrix, 2015).
In all, about 5,500 compounds went through this assay and about 2,000 (36%) were called active. Another 18% or so got no clear call; they are omitted. Cut-off read from the data, not from the text of the source: active = normalized growth mostly below about 0.91 (no sharp cut-off); inconclusive = no clear call, values can overlap the other calls; inactive = mostly above about 0.92. This is one part of the list.

Test: chemical genetic growth profiling, strain panel (AID 1159580);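 note: tested at 20 µM; growth read once vehicle control cultures reached saturation at 30 °C; 1 = growth at the plate median or of vehicle wells; lower values mean less growth of the strain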
Settings: growth OD
[1] = S. cerevisiae deletion strains, locus YCL061C, strain MRC1, active compounds read low
[2] = S. cerevisiae deletion strains, locus YHR030C, strain SLT2, active compounds read low
[3] = S. cerevisiae deletion strains, locus YJL187C, strain SWE1, active compounds read low

Measured: normalized growth

COc1cc(C(=O)NCCCCCC(=O)O)cc(OC)c1OC
inactive: S. cerevisiae deletion strains, locus YAL021C, strain ccr4, active compounds read low 0.976 | S. cerevisiae deletion strains, locus YAL026C, strain drs2, active compounds read low 0.981 | S. cerevisiae deletion strains, locus YAL030W, strain snc1, active compounds read low 0.959 | S. cerevisiae deletion strains, locus YBL061C, strain skt5, active compounds read low 0.973 | S. cerevisiae deletion strains, locus YBR009C, strain hhf1, active compounds read low 0.977 | S. cerevisiae deletion strains, locus YBR023C, strain chs3, active compounds read low 0.986 | S. cerevisiae deletion strains, locus YBR171W, strain sec66, active compounds read low 0.97 | S. cerevisiae deletion strains, locus YBR231C, strain swc5, active compounds read low 0.978 | S. cerevisiae deletion strains, locus YBR279W, strain paf1, active compounds read low 0.979 | S. cerevisiae deletion strains, locus YCL011C, strain gbp2, active compounds read low 0.977 | S. cerevisiae deletion strains, locus YCL016C, strain dcc1, active compounds read low 0.982 | [1] 0.995 | S. cerevisiae deletion strains, locus YCL069W, strain vba3, active compounds read low 0.984 | S. cerevisiae deletion strains, locus YCR088W, strain abp1, active compounds read low 0.986 | S. cerevisiae deletion strains, locus YDL005C, strain med2, active compounds read low 0.973 | S. cerevisiae deletion strains, locus YDL040C, strain nat1, active compounds read low 0.981 | S. cerevisiae deletion strains, locus YDR001C, strain nth1, active compounds read low 0.969 | S. cerevisiae deletion strains, locus YDR069C, strain doa4, active compounds read low 0.973 | S. cerevisiae deletion strains, locus YDR137W, strain rgp1, active compounds read low 0.975 | S. cerevisiae deletion strains, locus YDR159W, strain sac3, active compounds read low 0.966 | S. cerevisiae deletion strains, locus YDR195W, strain ref2 0.966 | S. cerevisiae deletion strains, locus YDR297W, strain sur2, active compounds read low 0.962 | S. cerevisiae deletion strains, locus YDR334W, strain swr1, active compounds read low 0.935 | S. cerevisiae deletion strains, locus YDR335W, strain msn5, active compounds read low 0.975 | S. cerevisiae deletion strains, locus YDR392W, strain spt3, active compounds read low 0.983 | S. cerevisiae deletion strains, locus YEL003W, strain gim4, active compounds read low 0.98 | S. cerevisiae deletion strains, locus YEL037C, strain rad23, active compounds read low 0.985 | S. cerevisiae deletion strains, locus YEL061C, strain CIN8 (second series), active compounds read low 0.974 | S. cerevisiae deletion strains, locus YER015W, strain faa2, active compounds read low 0.972 | S. cerevisiae deletion strains, locus YER016W, strain bim1, active compounds read low 0.981 | S. cerevisiae deletion strains, locus YER111C, strain swi4, active compounds read low 0.979 | S. cerevisiae deletion strains, locus YER155C, strain BEM2 (second series), active compounds read low 0.969 | S. cerevisiae deletion strains, locus YFR010W, strain ubp6, active compounds read low 0.966 | S. cerevisiae deletion strains, locus YGL167C, strain pmr1, active compounds read low 0.986 | S. cerevisiae deletion strains, locus YGL173C, strain kem1, active compounds read low 0.959 | S. cerevisiae deletion strains, locus YGL227W, strain vid30, active compounds read low 0.976 | S. cerevisiae deletion strains, locus YGL240W, strain doc1, active compounds read low 0.972 | S. cerevisiae deletion strains, locus YGL253W, strain hxk2, active compounds read low 0.986 | S. cerevisiae deletion strains, locus YHR013C, strain ard1, active compounds read low 0.973 | S. cerevisiae deletion strains, locus YHR027C, strain rpn1, active compounds read low 0.964 | [2] 0.972 | S. cerevisiae deletion strains, locus YHR079C, strain IRE1, active compounds read low 0.974 | S. cerevisiae deletion strains, locus YHR142W, strain chs7, active compounds read low 0.981 | S. cerevisiae deletion strains, locus YJL092W, strain hpr5, active compounds read low 0.994 | S. cerevisiae deletion strains, locus YJL095W, strain BCK1 (second series), active compounds read low 0.977 | S. cerevisiae deletion strains, locus YJL095W, strain BCK1, active compounds read low 1.02 | S. cerevisiae deletion strains, locus YJL115W, strain asf1, active compounds read low 0.975 | S. cerevisiae deletion strains, locus YJL129C, strain trk1, active compounds read low 0.999 | S. cerevisiae deletion strains, locus YJL154C, strain vps35, active compounds read low 0.97 | S. cerevisiae deletion strains, locus YJL164C, strain tpk1, active compounds read low 0.998 | S. cerevisiae deletion strains, locus YJL166W, strain qcr8, active compounds read low 0.974 | [3] 0.983 | S. cerevisiae deletion strains, locus YJR066W, strain TOR1, active compounds read low 0.923 | S. cerevisiae deletion strains, locus YKL160W, strain elf1, active compounds read low 0.992 | S. cerevisiae deletion strains, locus YKR026C, strain gcn3, active compounds read low 0.993 | S. cerevisiae deletion strains, locus YKR091W, strain srl3, active compounds read low 0.984 | S. cerevisiae deletion strains, locus YLL001W, strain dnm1, active compounds read low 0.998 | S. cerevisiae deletion strains, locus YLL026W, active compounds read low 0.964 | S. cerevisiae deletion strains, locus YLL041C, strain sdh2, active compounds read low 0.981 | S. cerevisiae deletion strains, locus YLR027C, strain aat2, active compounds read low 0.977 | S. cerevisiae deletion strains, locus YLR113W, strain HOG1, active compounds read low 1.01 | S. cerevisiae deletion strains, locus YLR221C, strain rsa3, active compounds read low 0.991 | S. cerevisiae deletion strains, locus YLR258W, strain gsy2, active compounds read low 0.987 | S. cerevisiae deletion strains, locus YLR262C, strain YPT6 (second series), active compounds read low 0.962 | S. cerevisiae deletion strains, locus YLR320W, strain mms22, active compounds read low 0.985 | S. cerevisiae deletion strains, locus YLR342W, strain FKS1, active compounds read low 0.985 | S. cerevisiae deletion strains, locus YLR357W, strain rsc2, active compounds read low 1.01 | S. cerevisiae deletion strains, locus YLR370C, strain arc18, active compounds read low 0.973 | S. cerevisiae deletion strains, locus YLR384C, strain iki3, active compounds read low 0.975 | S. cerevisiae deletion strains, locus YML120C, strain ndi1, active compounds read low 0.987 | S. cerevisiae deletion strains, locus YMR058W, strain fet3, active compounds read low 0.974 | S. cerevisiae deletion strains, locus YMR125W, strain sto1, active compounds read low 0.979 | S. cerevisiae deletion strains, locus YMR129W, active compounds read low 0.995 | S. cerevisiae deletion strains, locus YMR205C, strain PFK2, active compounds read low 0.968 | S. cerevisiae deletion strains, locus YMR231W, strain pep5, active compounds read low 0.991 | S. cerevisiae deletion strains, locus YNL071W, strain lat1, active compounds read low 0.985 | S. cerevisiae deletion strains, locus YNL183C, strain NPR1, active compounds read low 0.935 | S. cerevisiae deletion strains, locus YNL209W, strain ssb2, active compounds read low 0.977 | S. cerevisiae deletion strains, locus YNL248C, strain rpa49, active compounds read low 0.986 | S. cerevisiae deletion strains, locus YNL322C, strain KRE1 (second series), active compounds read low 0.966 | S. cerevisiae deletion strains, locus YNR049C, strain mso1, active compounds read low 0.976 | S. cerevisiae deletion strains, locus YOR001W, strain rrp6, active compounds read low 0.977 | S. cerevisiae deletion strains, locus YOR070C, strain gyp1, active compounds read low 0.978 | S. cerevisiae deletion strains, locus YOR080W, strain dia2, active compounds read low 0.974 | S. cerevisiae deletion strains, locus YOR083W, strain WHI5, active compounds read low 0.98 | S. cerevisiae deletion strains, locus YOR106W, strain vam3, active compounds read low 0.979 | S. cerevisiae deletion strains, locus YOR231W, strain MKK1, active compounds read low 0.99 | S. cerevisiae deletion strains, locus YOR265W, strain rbl2, active compounds read low 0.973 | S. cerevisiae deletion strains, locus YOR270C, strain vph1, active compounds read low 0.996 | S. cerevisiae deletion strains, locus YOR290C, strain snf2, active compounds read low 0.976 | S. cerevisiae deletion strains, locus YPL051W, strain arl3, active compounds read low 0.988 | S. cerevisiae deletion strains, locus YPL078C, strain atp4, active compounds read low 0.98 | S. cerevisiae deletion strains, locus YPL106C, strain sse1, active compounds read low 0.916 | S. cerevisiae deletion strains, locus YPL240C, strain hsp82, active compounds read low 0.982 | S. cerevisiae deletion strains, locus YPL256C, strain CLN2, active compounds read low 0.93

CC(OCc1ccccc1)C(NC(=O)OC(C)(C)C)C(N)=O (centres undefined)
inactive: S. cerevisiae deletion strains, locus YAL013W, strain DEP1, active compounds read low 0.998 | S. cerevisiae deletion strains, locus YBR229C, strain ROT2, active compounds read low 0.994 | [1] 0.993 | S. cerevisiae deletion strains, locus YDL101C, strain DUN1, active compounds read low 0.993 | S. cerevisiae deletion strains, locus YDL134C, strain PPH21, active compounds read low 0.994 | S. cerevisiae deletion strains, locus YDR150W, strain NUM1, active compounds read low 0.985 | S. cerevisiae deletion strains, locus YEL061C, strain CIN8, active compounds read low 0.988 | S. cerevisiae deletion strains, locus YGR078C, strain PAC10, active compounds read low 0.997 | [2] 0.903 | S. cerevisiae deletion strains, locus YHR087W, strain rtc3, active compounds read low 0.988 | [3] 1 | S. cerevisiae deletion strains, locus YJR043C, strain POL32, active compounds read low 0.974 | S. cerevisiae deletion strains, locus YJR075W, strain HOC1, active compounds read low 1.02 | S. cerevisiae deletion strains, locus YLR039C, strain RIC1, active compounds read low 0.977 | S. cerevisiae deletion strains, locus YLR058C, strain SHM2 (second series), active compounds read low 1 | S. cerevisiae deletion strains, locus YLR085C, strain ARP6, active compounds read low 1.02 | S. cerevisiae deletion strains, locus YLR262C, strain YPT6, active compounds read low 0.864 | S. cerevisiae deletion strains, locus YML094W, strain GIM5, active compounds read low 1.04 | S. cerevisiae deletion strains, locus YMR219W, strain ESC1, active compounds read low 0.991 | S. cerevisiae deletion strains, locus YMR263W, strain SAP30, active compounds read low 0.976 | S. cerevisiae deletion strains, locus YMR307W, strain GAS1, active compounds read low 1.07 | S. cerevisiae deletion strains, locus YNL153C, strain GIM3, active compounds read low 0.998 | S. cerevisiae deletion strains, locus YNL298W, strain CLA4 (second series), active compounds read low 0.974 | S. cerevisiae deletion strains, locus YNL322C, strain KRE1, active compounds read low 0.985 | S. cerevisiae deletion strains, locus YNR030W, strain Alg12, active compounds read low 0.961 | S. cerevisiae deletion strains, locus YPL055C, strain LGE1, active compounds read low 1.02 | S. cerevisiae deletion strains, locus YPL241C, strain CIN2, active compounds read low 1 | S. cerevisiae deletion strains, locus YPR135W, strain CTF4, active compounds read low 0.9 | S. cerevisiae strains, strain wild type, active compounds read low 0.971
